# Bioassay records deposited in PubChem by several laboratories.
# Most compounds without a hit are left out; they make up all but 4.3% or so of the library.
# NALP1 inh – NALP1 inflammasome inhibitors in reconstituted yeast, colorimetric, S. cerevisiae, triplicate retest; S. cerevisiae NALP1/ASC/caspase-1 growth, X-gal OD620, 72 h; inhibition, % at 10 µM; hit rate 0.61% among 280,000; in the data active means inhibition mostly above about 24%, no sharp cut-off; inactive means mostly below about 32%
# UBC13 polyUb – UBC13 polyubiquitin chain formation inhibitors, primary screen, biochemical, TR-FRET, uHTS; inhibition, % at 20 µM; hit rate 0.47% among 330,000; AID 485273, 2010; in the data active means inhibition above about 45%, passing the limit was not always enough
# Target sequence (P61088 whole entry, looked up): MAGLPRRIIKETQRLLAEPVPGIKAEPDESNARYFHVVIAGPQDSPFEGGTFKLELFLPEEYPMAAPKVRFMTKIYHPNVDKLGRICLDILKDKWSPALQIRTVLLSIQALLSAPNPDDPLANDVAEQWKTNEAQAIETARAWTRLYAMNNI
# GRIN3A LBD mod – binders of NR3A ligand-binding domain, primary screen, biophysical, differential scanning fluorimetry, uHTS | Glutamate receptor ionotropic, NMDA 3A (GRIN3A) ligand-binding domain | hit rate 2.5% among 340,000 | Tm shift relative to glycine control, % at 25 µM | NR3A LBD differential scanning fluorimetry, Tm shift; 0% = protein alone, 100% = glycine-bound protein | AID 1259313, 2017;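 active means melting temperature shift of at least 10% of the positive control shift, at one fixed dose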
# dFosB act-1 – activators of delta FosB homodimer, primary screen, biochemical, fluorescence polarization, TAMRA-CDK5 oligo, single point; activation, % at 25 µM; purified delta FosB; percent of positive-control signal above neutral wells; AID 493131, 2011; hit rate 0.99% among 340,000;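 active means mean activation above about 17%, with every replicate also reaching it, limit read from the data, passing the limit was not always enough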
# Target sequence (P13346 whole entry, looked up): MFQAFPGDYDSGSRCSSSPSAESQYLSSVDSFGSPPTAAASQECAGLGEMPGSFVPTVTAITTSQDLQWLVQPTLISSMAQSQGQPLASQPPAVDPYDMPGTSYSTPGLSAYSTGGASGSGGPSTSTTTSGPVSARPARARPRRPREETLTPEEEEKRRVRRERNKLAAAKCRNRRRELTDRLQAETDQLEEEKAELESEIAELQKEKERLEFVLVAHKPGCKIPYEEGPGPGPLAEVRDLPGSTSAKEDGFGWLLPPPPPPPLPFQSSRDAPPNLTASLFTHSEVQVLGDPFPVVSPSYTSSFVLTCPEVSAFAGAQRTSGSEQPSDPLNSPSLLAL
# CR mimetic SO – reduction of superoxide in aged yeast, primary screen, HTS; S. cerevisiae aged cells, superoxide DHE fluorescence; stronger effect = lower value; superoxide response (% of plate mean), % at 10 µM; hit rate 0.18% among 330,000;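 active means superoxide response under a set limit, about three screen SD below normal, cut at about 65% in these data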;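 further: yeast aged for seven days with compound at 30 °C before DHE staining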
# dFosB act-2 – activators of mouse delta FosB DNA binding, confirmation, biochemical, fluorescence polarization, TAMRA-CDK5 oligo, cherry-picked samples; shares compounds with dFosB act-1; 2,400 tested, under 10 active; activation, % at 24.9 µM; purified delta FosB; normalised: neutral wells 0, positive control 100;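 active means highest replicate activation at or above 34% and every replicate reaching that threshold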;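 further: higher polarization means more probe DNA bound by delta FosB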
# Hits are given with their value; - = inactive; . = not tested or not shown.
SMILES,NALP1 inh,UBC13 polyUb,GRIN3A LBD mod,dFosB act-1,CR mimetic SO,dFosB act-2
CC(OC(=O)c1ccc(NS(=O)(=O)c2ccc3[nH]c(=O)[nH]c3c2)cc1)C(=O)Nc1ccc(Cl)cc1 (configuration not stated),-,-,15.1,21.9,-,-
COc1ccc(OC)c(NC(=O)c2cc3n(n2)C(C(F)(F)F)CC(c2ccc4c(c2)OCO4)N3)c1 (configuration not stated),-,-,-,-,-,.
O=C(Cc1ccc(Cl)cc1)NNC1CC(=O)N(c2ccc3ccccc3c2)C1=O (configuration not stated),.,-,-,31.9,-,-
COc1ccc(CN2CCNC(=O)C2CC(=O)N2CCCN(C(C)=O)CC2)c(OC)c1 (configuration not stated),-,-,-,-,-,.
Cc1cc(N2CCN(C)CC2)nc2ccc(NC(=S)NCCCN3CCc4ccccc4C3)cc12,-,-,-,31,-,-
O=C(CC(=O)c1c(F)cccc1Cl)c1ccccc1O,-,-,-,-,-,.
O=C(C[C@H]1C/C=C\C[C@@H](Cc2ccc(F)cc2)C(=O)O[C@@H](c2ccccc2)CNC1=O)N[C@@H](CO)Cc1ccccc1,.,-,-,49,-,-
CCC(NC(=O)c1ccccc1NC(=O)c1ccco1)C(=O)NNC(=O)c1ccc(OC)cc1 (configuration not stated),-,-,-,32,-,-
Cc1ccc(C)c(CN2C(=O)c3ccccc3S(=O)c3ccc(C(=O)NCCCN4CCCC4)cc32)c1 (configuration not stated),-,-,-,25.4,-,-
COc1ccccc1NC(=O)NNC(=O)COc1ccc2ccccc2c1,-,-,-,21,-,-
CCN(CC)C1CCN(C(=O)CCn2nnnc2CN2CCOCC2)C1 (configuration not stated),-,-,-,-,-,.
CCc1ccc2nc(SCC(=O)Nc3ccccc3N3CCOCC3)c(C#N)cc2c1,.,-,-,24.3,-,-
COCCn1c(C)cc(C(=O)CSc2cc(C)c3ccccc3n2)c1C,-,-,-,-,-,.
CN(c1ccccc1)S(=O)(=O)c1cccc(C(=O)OCC(=O)NCc2ccccc2)c1,.,-,-,-,-,.
COc1ccc(Cl)cc1S(=O)(=O)N(C)CC(=O)N1CCOCC1,-,-,-,-,-,.
COc1ccc(C(=O)N2CCN(c3ccc(C)c(C)c3)CC2)cc1OC,-,-,-,-,-,.
O=C(Cn1nc(C(=O)O)c2ccccc2c1=O)Nc1nc(-c2ccccc2)cs1,-,-,-,69.1,-,-
NC(=O)c1c(NC(=O)Cn2nc(C(=O)O)c3ccccc3c2=O)sc2c1CCC2,-,-,-,33.4,-,-
Cc1ccc(OCC(=O)N(C)C2CCCCC2)c([N+](=O)[O-])n1,.,-,-,-,-,.
COc1ccccc1N1CCN(CC(=O)Nc2cc(C)nn2-c2nc(C)cc(C)n2)CC1,.,.,-,-,.,.
COC(=O)CSc1nc(C)cc(C(F)(F)F)c1C#N,-,-,-,-,-,.
O=c1[nH]cnc2cc(-c3ccc(Br)cc3)sc12,-,-,-,45,-,-
CCOC(=O)c1c(C)[nH]c(C)c1C(=O)CSc1nnc(-c2cc(OC)c(OC)c(OC)c2)o1,-,-,-,33,-,-
CCOC(=O)c1nn(-c2ccccc2)c2nnc(Cc3ccc(Cl)cc3)c(=O)n12,-,-,-,-,-,.
CC(=O)c1c(-c2ccc(Cl)cc2)c2ccccc2[nH]c1=O,-,-,-,-,-,.
SMILES,NALP1 inh,UBC13 polyUb,GRIN3A LBD mod,dFosB act-1,CR mimetic SO,dFosB act-2
CC(C)C[C@@H](CN1CCCC1CN1C(=S)NC[C@@H]1Cc1ccc(O)cc1)N1C[C@H](Cc2ccc(O)cc2)N(CC2CCCCCC2)C1=S (some centres not stated),.,.,36,21,.,-
CC(=O)c1sc(NC(=O)CCS(=O)(=O)c2ccc(Cl)cc2)nc1C,.,-,-,21,-,-
Cc1[nH]c2ccccc2c1/C=C/c1nc2ccccc2c(=O)n1-c1cccc([N+](=O)[O-])c1,-,-,-,-,-,.
O=C(CCn1c(=S)[nH]c2cc3c(cc2c1=O)OCO3)NCc1cccc(Cl)c1,-,-,-,21.0,-,-
CN1/C(=C/C(=O)CSc2ccccc2C(=O)O)C(C)(C)c2ccccc21,45,-,-,19,-,-
Cc1nc(NC(=O)c2cc3c(s2)CCCCC3)sc1C(=O)N(C)C,-,-,-,-,-,.
CN(C(=O)COC(=O)C1CCN(S(=O)(=O)c2ccc3c(c2)OCCO3)CC1)C1CCCCC1,.,-,-,-,-,.
COc1ccc(NS(=O)(=O)c2ccc(OC)c(OC)c2)cc1OC,-,-,-,-,-,.
O=C(Nc1ccc(Br)cn1)c1cccc(-c2cc3ccccc3oc2=O)c1,-,.,-,34,-,-
COC(=O)c1ccc2c(=O)n(Cc3ccco3)c(SCC(=O)Nc3cc(C)on3)nc2c1,-,-,-,25,-,-
Cc1ccc(S(=O)(=O)NC2CC(C)(C)N(O)C(C)(C)C2)cc1,.,-,-,-,-,.
Cc1ccc(NC(=O)N2CCc3ccccc3C2)cc1,-,-,-,-,-,.
O=C(Nc1ccc(F)cc1F)C1CCN(S(=O)(=O)c2cccnc2)CC1,-,-,-,-,-,.
CN(Cc1ccccc1)C(=O)c1cccc(NC(=O)Cc2ccc(NC(=O)C3CCN(C(=O)C4CC4)CC3)cc2)c1,.,.,-,-,.,.
COc1ccc2cc(OCC(=O)NNC(=O)Nc3ccc(C(C)=O)cc3)ccc2c1,-,-,-,99,-,-
COc1ccc(-n2nnnc2SCC(=O)c2ccc3c(c2)OCCO3)cc1,-,-,-,22.6,-,-
CCC(=O)NC(NC(=S)Nc1ccccc1Br)C(Cl)(Cl)Cl (configuration not stated),-,-,-,-,-,.
O=C(NCc1ccc2c(c1)OCO2)c1ccc2c(=O)n(C3CCCC3)c(=O)[nH]c2c1,-,-,-,39.9,-,-
O=C(NCCc1ccccc1)C1CCC(=O)N(Cc2cccc(C(F)(F)F)c2)C1 (configuration not stated),-,-,-,-,-,.
Cc1ccc(NC(=O)CSc2nnnn2-c2ccc3c(c2)OCO3)cc1C,-,-,-,40.4,-,-
O=C(Cn1c2ccc(F)cc2c2nc3n(c(=O)c21)CCS3)Nc1ccccc1C(F)(F)F,-,-,-,50,-,-
CCOc1ccc(CCN2C(=S)N([C@@H](CC(C)C)CN3CCCC3CN3C(=S)NC[C@@H]3CC(C)C)C[C@@H]2Cc2ccc(O)cc2)cc1 (some centres not stated),.,.,-,37,.,-
Cc1cccc(C)c1NC(=O)CSc1n[nH]c(=O)n1C1CC1,.,-,-,-,-,.
